# According to the supplement of paper PMC12024529:
# Tested on: HEK293 WT BDD-FVIII-Gluc
# Test: secreted FVIII-Gluc luciferase Z-score vs DMSO control; higher = more FVIII-Gluc secretion
# Conditions: 5 µM
# Procedure: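 Natural plant-compound library (480 compounds, ST catalogue IDs) screened on HEK293 cells stably expressing WT BDD-FVIII-Gaussia luciferase fusion at 5 µM. Secreted Gluc activity in the medium is given as a Z-score relative to DMSO controls.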
row,SMILES,secreted FVIII-Gluc luciferase Z-score
1,O=C(O)c1cc(O)c2c(c1)C(=O)c1cccc(O)c1C2=O,0.381
2,COC(=O)C[C@](O)(CCCC(C)(C)O)C(=O)O[C@@H]1C(OC)=C[C@]23CCCN2CCc2cc4c(cc2[C@H]13)OCO4,-4.72
3,COc1ccc2[nH]c(=O)c3c(c2c1)OC(C)(C)C=C3,-1.14
4,O=C(O)c1cc(=O)c2ccccc2[nH]1,0.496
5,C[C@H]1[C@H](C)CC[C@]2(C(=O)O)CC[C@]3(C)C(=CCC4[C@@]5(C)C[C@@H](O)[C@H](O)[C@@](C)(CO)[C@@H]5CC[C@]43C)[C@H]12 (some centres undefined),-0.822
6,COc1cc2c(C=O)c3c4c(cc(OC)c(OC)c4c2cc1OC)CCN3C,0.315
7,O=C(/C=C/c1ccc(O)cc1)c1ccccc1O,0.315
8,C[C@H]1[C@H]2CC[C@H]3[C@@H]4CC=C5C[C@@H](N(C)C)CC[C@]5(C)[C@H]4CC[C@]23CN1C,0.23
9,CO[C@H]1/C=C/O[C@@]2(C)Oc3c(C)c(O)c4c(O)c(c(C=O)c(O)c4c3C2=O)NC(=O)/C(C)=C\C=C\[C@H](C)[C@H](O)[C@@H](C)[C@@H](O)[C@@H](C)[C@H](OC(C)=O)[C@@H]1C,1.13
10,O=c1ccc2cc3ccoc3cc2o1,-0.26
11,CC(C)CCCC(C)C1CCC2C3CC=C4CC(O)CCC4(C)C3CCC12C (centres undefined),0.231
12,Oc1cc(O)c2c(c1)O[C@H](c1ccc(O)c(O)c1)[C@@H](O)C2,0.0727
13,CC(=O)OCC1OC(Oc2cc(OC(C)=O)c3c(=O)cc(-c4ccc(OC(C)=O)c(OC(C)=O)c4)oc3c2)C(OC(C)=O)C(OC(C)=O)C1OC(C)=O (centres undefined),-0.756
14,C/C1=C\CC(OC(=O)c2ccc(O)cc2)/C(C)=C/C(O)C(C)(C)CCC1 (centres undefined),-0.0859
15,COc1ccc(OC)c(C2Nc3ccccc3NC3=C2C(=O)CC(C)(C)C3)c1Br (centres undefined),0.0362
16,CC(=O)Oc1c(C)c(C)c2c(c1C)CCC(C)(CCCC(C)CCCC(C)CCCC(C)C)O2 (centres undefined),0.728
17,C=C1CCC2C(C)(CC[C@@H](O)C2(C)C)C1COc1ccc2ccc(=O)oc2c1 (some centres undefined),0.344
18,Cc1c(-c2ccccc2)oc2cc(O)ccc2c1=O,-0.0243
19,O=c1c(O)c(-c2cc(O)c(O)c(O)c2)oc2cc(O)cc(O)c12,0.93
20,CC1=CC(=O)C2=C(C)CCC3C(C)C(=O)OC3C12 (centres undefined),0.0708

row,SMILES,secreted FVIII-Gluc luciferase Z-score
1,O=C1c2ccccc2C(=O)c2c1ccc(O)c2O,0.508
2,C=C1CC23C[C@@]1(O)CCC2C12C=CC(O)C(C)(C(=O)O1)C2[C@@H]3C(=O)O (some centres undefined),-0.216
3,O=c1c(-c2ccc(O[C@@H]3O[C@H](CO)[C@@H](O)[C@H](O)[C@H]3O)cc2)coc2cc(O)cc(O)c12,0.683
4,Cc1c(C)c2c(c(C)c1OC(=O)CCC(=O)O)CC[C@@](C)(CCC[C@H](C)CCC[C@H](C)CCCC(C)C)O2,0.648
5,COc1ccc(-c2coc3cc(O)ccc3c2=O)cc1,0.632
6,CC(C)C1=CC2=CCC3C(C)(C(=O)O)CCC[C@]3(C)C2CC1 (some centres undefined),0.107
7,COc1c(-c2ccccc2)oc2c(ccc3occc32)c1=O,0.489
8,Nc1ncnc2c1ncn2[C@@H]1O[C@H](COP(=O)(O)OP(=O)(O)O)[C@@H](O)[C@H]1O,0.0418
9,O=C(O)C1[C@H]2C[C@H]3c4[nH]c5ccccc5c4CCN3C[C@@H]2CC[C@@H]1O (some centres undefined),0.257
10,C=C1C(=O)O[C@@H]2C3OC3(C)CC/C=C(\C)CC[C@@H]12 (some centres undefined),-0.0355
11,Nc1ccn(C2OC(COP(=O)(O)O)C(O)C2O)c(=O)n1 (centres undefined),0.194
12,O=C(O)CNC(=O)c1ccccc1,1.07
13,CCC12CCCN3CCc4c(n(c5ccccc45)C(O)(C(=O)OC)C1)C32 (centres undefined),0.301
14,O=C(O)C(=O)Cc1ccccc1,0.46
15,O=c1c(O)c(-c2cccc(O)c2)oc2ccccc12,-0.392
16,COc1cc2c(cc1OC)-c1c(OC)c(OC)cc3ccnc(c13)C2=O,-0.583
17,COc1ccccc1CC(Cc1nc2ccccc2[nH]1)c1nc2ccccc2[nH]1 (centres undefined),0.163
18,COc1ccc(-c2oc3ccccc3c(=O)c2O)cc1,-1.09
19,Cc1cc2ccc(=O)oc2cc1OC[C@@H](O)C(C)(C)O,-0.00524
